{
  "source": "PubChem BioAssay AID1159580",
  "about": "(chemical genetic matrix, 2015)",
  "assay": "chemical genetic growth profiling, strain panel (AID 1159580);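 note: tested at 20 µM; growth read once vehicle control cultures reached saturation at 30 °C; 1 = growth at the plate median or of vehicle wells; lower values mean less growth of the strain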",
  "details": "S. cerevisiae deletion strains, growth OD",
  "note": "“And” between values parts separate entries of the source, which are not always exact repeats. Equal entries are not always repeated. Hit rate of the full screen: of about 5,500 compounds, about 2,000 (36%) were called active. Another 18% or so got no clear call; they are omitted. Cut-off read from the data, not from the text of the source: active = normalized growth mostly below about 0.91 (no sharp cut-off); inconclusive = no clear call, values can overlap the other calls; inactive = mostly above about 0.92. The list shows a part of the results.",
  "data": [
    {"smiles": "C[n+]1c2cc(N)ccc2cc2ccc(N)cc21", "values": [
      {"measurement": "normalized growth", "setting": "locus YAL013W, strain DEP1, stronger effect = lower value", "value": "0.748 (active)"},
      {"measurement": "normalized growth", "setting": "locus YAL021C, strain ccr4, stronger effect = lower value", "value": "0.335 (active)"},
      {"measurement": "normalized growth", "setting": "locus YAL026C, strain drs2, stronger effect = lower value", "value": "0.586 (active)"},
      {"measurement": "normalized growth", "setting": "locus YAL030W, strain snc1, stronger effect = lower value", "value": "0.505 (active)"},
      {"measurement": "normalized growth", "setting": "locus YBL061C, strain skt5, stronger effect = lower value", "value": "0.616 (active)"},
      {"measurement": "normalized growth", "setting": "locus YBR009C, strain hhf1, stronger effect = lower value", "value": "0.356 (active)"},
      {"measurement": "normalized growth", "setting": "locus YBR021W, strain FUR4, stronger effect = lower value", "value": "1.11 (inactive)"},
      {"measurement": "normalized growth", "setting": "locus YBR023C, strain chs3, stronger effect = lower value", "value": "0.666 (active)"},
      {"measurement": "normalized growth", "setting": "locus YBR171W, strain sec66, stronger effect = lower value", "value": "0.934 (inactive)"},
      {"measurement": "normalized growth", "setting": "locus YBR229C, strain ROT2, stronger effect = lower value", "value": "0.888 (active)"},
      {"measurement": "normalized growth", "setting": "locus YBR231C, strain swc5, stronger effect = lower value", "value": "0.359 (active)"},
      {"measurement": "normalized growth", "setting": "locus YBR279W, strain paf1, stronger effect = lower value", "value": "0.701 (active)"},
      {"measurement": "normalized growth", "setting": "locus YCL011C, strain gbp2, stronger effect = lower value", "value": "0.438 (active)"},
      {"measurement": "normalized growth", "setting": "locus YCL016C, strain dcc1, stronger effect = lower value", "value": "0.331 (active)"},
      {"measurement": "normalized growth", "setting": "locus YCL029C, strain bik1, stronger effect = lower value", "value": "0.67 (active)"},
      {"measurement": "normalized growth", "setting": "locus YCL069W, strain vba3, stronger effect = lower value", "value": "0.588 (active)"},
      {"measurement": "normalized growth", "setting": "locus YCR088W, strain abp1, stronger effect = lower value", "value": "0.55 (active)"},
      {"measurement": "normalized growth", "setting": "locus YDL005C, strain med2, stronger effect = lower value", "value": "0.572 (active)"},
      {"measurement": "normalized growth", "setting": "locus YDL035C, strain GPR1, stronger effect = lower value", "value": "0.72 (active)"},
      {"measurement": "normalized growth", "setting": "locus YDL040C, strain nat1, stronger effect = lower value", "value": "0.718 (active)"},
      {"measurement": "normalized growth", "setting": "locus YDL074C, strain BRE1, stronger effect = lower value", "value": "0.575 (active)"},
      {"measurement": "normalized growth", "setting": "locus YDL101C, strain DUN1, stronger effect = lower value", "value": "0.761 (active)"},
      {"measurement": "normalized growth", "setting": "locus YDL134C, strain PPH21, stronger effect = lower value", "value": "0.726 (active)"},
      {"measurement": "normalized growth", "setting": "locus YDL185W, strain tfp1, stronger effect = lower value", "value": "0.938 (inactive)"},
      {"measurement": "normalized growth", "setting": "locus YDL192W, strain arf1, stronger effect = lower value", "value": "0.844 (active)"},
      {"measurement": "normalized growth", "setting": "locus YDR001C, strain nth1, stronger effect = lower value", "value": "0.74 (active)"},
      {"measurement": "normalized growth", "setting": "locus YDR069C, strain doa4, stronger effect = lower value", "value": "0.591 (active)"},
      {"measurement": "normalized growth", "setting": "locus YDR101C, strain arx1, stronger effect = lower value", "value": "0.81 (active)"},
      {"measurement": "normalized growth", "setting": "locus YDR137W, strain rgp1, stronger effect = lower value", "value": "0.616 (active)"},
      {"measurement": "normalized growth", "setting": "locus YDR150W, strain NUM1, stronger effect = lower value", "value": "0.831 (active)"},
      {"measurement": "normalized growth", "setting": "locus YDR159W, strain sac3, stronger effect = lower value", "value": "0.77 (active)"},
      {"measurement": "normalized growth", "setting": "locus YDR162C, strain NBP2, stronger effect = lower value", "value": "0.723 (active)"},
      {"measurement": "normalized growth", "setting": "locus YDR195W, strain ref2", "value": "1.22 [resistant] (active)"},
      {"measurement": "normalized growth", "setting": "locus YDR297W, strain sur2, stronger effect = lower value", "value": "0.652 (active)"},
      {"measurement": "normalized growth", "setting": "locus YDR318W, strain mcm21, stronger effect = lower value", "value": "0.834 (active)"},
      {"measurement": "normalized growth", "setting": "locus YDR334W, strain swr1, stronger effect = lower value", "value": "0.412 (active)"},
      {"measurement": "normalized growth", "setting": "locus YDR335W, strain msn5, stronger effect = lower value", "value": "0.499 (active)"},
      {"measurement": "normalized growth", "setting": "locus YDR388W, stronger effect = lower value", "value": "0.722 (active)"},
      {"measurement": "normalized growth", "setting": "locus YDR392W, strain spt3, stronger effect = lower value", "value": "0.352 (active)"},
      {"measurement": "normalized growth", "setting": "locus YDR502C, strain sam2, stronger effect = lower value", "value": "0.793 (active)"},
      {"measurement": "normalized growth", "setting": "locus YEL003W, strain gim4, stronger effect = lower value", "value": "0.491 (active)"},
      {"measurement": "normalized growth", "setting": "locus YEL037C, strain rad23, stronger effect = lower value", "value": "0.437 (active)"},
      {"measurement": "normalized growth", "setting": "locus YEL061C, strain CIN8 (second series), stronger effect = lower value", "value": "0.652 (active)"},
      {"measurement": "normalized growth", "setting": "locus YEL061C, strain CIN8, stronger effect = lower value", "value": "0.851 (active)"},
      {"measurement": "normalized growth", "setting": "locus YER015W, strain faa2, stronger effect = lower value", "value": "0.498 (active)"},
      {"measurement": "normalized growth", "setting": "locus YER016W, strain bim1, stronger effect = lower value", "value": "0.479 (active)"},
      {"measurement": "normalized growth", "setting": "locus YER110C, stronger effect = lower value", "value": "0.961 (inactive)"},
      {"measurement": "normalized growth", "setting": "locus YER111C, strain swi4, stronger effect = lower value", "value": "0.633 (active)"},
      {"measurement": "normalized growth", "setting": "locus YER155C, strain BEM2 (second series), stronger effect = lower value", "value": "0.272 (active)"},
      {"measurement": "normalized growth", "setting": "locus YER155C, strain BEM2, stronger effect = lower value", "value": "0.935 (inactive)"},
      {"measurement": "normalized growth", "setting": "locus YER167W, strain BCK2, stronger effect = lower value", "value": "0.754 (active)"},
      {"measurement": "normalized growth", "setting": "locus YFR010W, strain ubp6, stronger effect = lower value", "value": "0.536 (active)"},
      {"measurement": "normalized growth", "setting": "locus YGL078C, strain dbp3, stronger effect = lower value", "value": "0.937 (inactive)"},
      {"measurement": "normalized growth", "setting": "locus YGL086W, strain mad1, stronger effect = lower value", "value": "0.778 (active)"},
      {"measurement": "normalized growth", "setting": "locus YGL167C, strain pmr1, stronger effect = lower value", "value": "0.938 (inactive)"},
      {"measurement": "normalized growth", "setting": "locus YGL173C, strain kem1, stronger effect = lower value", "value": "0.481 (active)"},
      {"measurement": "normalized growth", "setting": "locus YGL227W, strain vid30, stronger effect = lower value", "value": "0.671 (active)"},
      {"measurement": "normalized growth", "setting": "locus YGL240W, strain doc1, stronger effect = lower value", "value": "0.63 (active)"},
      {"measurement": "normalized growth", "setting": "locus YGL248W, strain PDE1, stronger effect = lower value", "value": "0.758 (active)"},
      {"measurement": "normalized growth", "setting": "locus YGL253W, strain hxk2, stronger effect = lower value", "value": "0.425 (active)"},
      {"measurement": "normalized growth", "setting": "locus YGR078C, strain PAC10, stronger effect = lower value", "value": "0.722 (active)"},
      {"measurement": "normalized growth", "setting": "locus YGR135W, strain pre9, stronger effect = lower value", "value": "0.777 (active)"},
      {"measurement": "normalized growth", "setting": "locus YGR229C, strain SMI1, stronger effect = lower value", "value": "0.704 (active)"},
      {"measurement": "normalized growth", "setting": "locus YGR252W, strain gcn5, stronger effect = lower value", "value": "0.531 (active)"},
      {"measurement": "normalized growth", "setting": "locus YHR013C, strain ard1, stronger effect = lower value", "value": "0.397 (active)"},
      {"measurement": "normalized growth", "setting": "locus YHR027C, strain rpn1, stronger effect = lower value", "value": "0.546 (active)"},
      {"measurement": "normalized growth", "setting": "locus YHR030C, strain SLT2, stronger effect = lower value", "value": "0.724 (active) and 0.882 (inactive)"},
      {"measurement": "normalized growth", "setting": "locus YHR079C, strain IRE1 (second series), stronger effect = lower value", "value": "0.779 (active)"},
      {"measurement": "normalized growth", "setting": "locus YHR079C, strain IRE1, stronger effect = lower value", "value": "0.841 (active)"},
      {"measurement": "normalized growth", "setting": "locus YHR094C, strain hxt1, stronger effect = lower value", "value": "0.939 (inactive)"},
      {"measurement": "normalized growth", "setting": "locus YHR129C, strain ARP1, stronger effect = lower value", "value": "0.897 (active)"},
      {"measurement": "normalized growth", "setting": "locus YHR142W, strain chs7, stronger effect = lower value", "value": "0.44 (active)"},
      {"measurement": "normalized growth", "setting": "locus YHR200W, strain rpn10, stronger effect = lower value", "value": "0.682 (active)"},
      {"measurement": "normalized growth", "setting": "locus YIL066C, strain RNR3, stronger effect = lower value", "value": "0.792 (active)"},
      {"measurement": "normalized growth", "setting": "locus YIL073C, strain SPO22, stronger effect = lower value", "value": "0.534 (active)"},
      {"measurement": "normalized growth", "setting": "locus YIL125W, strain kgd1, stronger effect = lower value", "value": "0.945 (inactive)"},
      {"measurement": "normalized growth", "setting": "locus YIR030C, strain dcg1, stronger effect = lower value", "value": "0.859 (active)"},
      {"measurement": "normalized growth", "setting": "locus YJL092W, strain hpr5, stronger effect = lower value", "value": "0.253 (active)"},
      {"measurement": "normalized growth", "setting": "locus YJL095W, strain BCK1 (second series), stronger effect = lower value", "value": "0.487 (active)"},
      {"measurement": "normalized growth", "setting": "locus YJL095W, strain BCK1, stronger effect = lower value", "value": "0.486 (active) and 0.879 (active)"},
      {"measurement": "normalized growth", "setting": "locus YJL115W, strain asf1, stronger effect = lower value", "value": "0.369 (active)"},
      {"measurement": "normalized growth", "setting": "locus YJL129C, strain trk1, stronger effect = lower value", "value": "0.773 (active)"},
      {"measurement": "normalized growth", "setting": "locus YJL134W, strain LCB3, stronger effect = lower value", "value": "0.912 (active)"},
      {"measurement": "normalized growth", "setting": "locus YJL154C, strain vps35, stronger effect = lower value", "value": "0.808 (active)"},
      {"measurement": "normalized growth", "setting": "locus YJL164C, strain tpk1, stronger effect = lower value", "value": "0.417 (active)"},
      {"measurement": "normalized growth", "setting": "locus YJL166W, strain qcr8, stronger effect = lower value", "value": "0.392 (active)"},
      {"measurement": "normalized growth", "setting": "locus YJL168C, strain set2, stronger effect = lower value", "value": "0.91 (active)"},
      {"measurement": "normalized growth", "setting": "locus YJL187C, strain SWE1 (second series), stronger effect = lower value", "value": "0.708 (active)"},
      {"measurement": "normalized growth", "setting": "locus YJR043C, strain POL32, stronger effect = lower value", "value": "0.703 (active)"},
      {"measurement": "normalized growth", "setting": "locus YJR066W, strain TOR1, stronger effect = lower value", "value": "0.849 (inactive)"},
      {"measurement": "normalized growth", "setting": "locus YJR075W, strain HOC1, stronger effect = lower value", "value": "0.566 (active)"}
    ]}
  ]
}
